For the first assay, the system named is XIP peptide (Xip251-270). Description: small-molecule binders of XIP peptide, primary screen, biochemical, small-molecule microarray, fluorescence 635/667 nm, 0.5 µg/mL protein (AID 1183). To be noted: small-molecule microarray binding, fluorescence 635 nm; higher = more signal.
For `O=C1C2C=CC(C(O)c3ccco3)N(Nc3ccccc3F)C2C(=O)N1c1ccccc1` (stereo not given), the composite z-score was -0.139.

In the case of `CC(C)(C)OC(=O)COc1cccc(C(=O)CCN2CCOCC2)c1`, the composite z-score was 0.248.

For the compound `CS(=O)(=O)CCOC(=O)C1=CC(CCCO)=CC(c2ccc(CN3CCCC3)cc2)N(Cc2sc3ccccc3c2Cl)C=C1C(=O)OCCS(C)(=O)=O` (stereo not given), the composite z-score was determined as 0.746.

As to `COC(=O)[C@@]1(Cc2ccc(F)cc2)[C@H]2c3cc(C(=O)N(C)C)n(CCc4ccc(OC)c(Br)c4)c3C[C@H]2CN1C(=O)c1ccccc1`, the composite z-score was 0.167.

For the compound `COc1ccc([Si](C)(C)[C@@H]2[C@@H](CC(=O)N3Cc4ccccc4C[C@H]3CO)O[C@]3(C(=O)N(Cc4ccc(N5C(=O)c6cccc7cccc5c67)cc4)c4ccccc43)[C@H]2C)cc1`, the composite z-score was 0.747.

System in the next assay: not listed separately
Description: Plasmodium falciparum growth inhibition, primary screen, strain 3D7, DAPI fluorescence, 100 nL (AID 1184).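 Further: parasites grown inside human red blood cells in medium with human serum.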 As to conditions: P. falciparum 3D7 growth, 3 d, higher = more signal.
In the case of `COc1cc2c(cc1O)C(C1CC1)N(Cc1cccc(OC(F)(F)F)c1)CC2` (stereo not given), the z-score was -1.8.

Regarding `C=CC[C@]1(C(=O)N2CCOCC2)COC(c2ccc(OCCCO)cc2)=N1`, the z-score is -0.813.

On to `C=CC[C@]1(C(=O)N2CCCCC2)N=C(c2ccc(OCCCO)cc2)O[C@H]1c1ccccc1CN=[N+]=[N-]`, for which the z-score was -2.57.

As to `COc1ccc(CCNC(=O)[C@@]2(Sc3ccc(C)cc3)CC(=O)N(Cc3ccccc3C(F)(F)F)[C@@H]2c2ccc(CO)cc2I)cc1`, the z-score is -0.77.

In the case of `O=C1N(CCS(=O)(=O)c2ccccc2)c2ccccc2[C@H]2OC(c3ccc(OCCCO)cc3)=N[C@@]12Cc1ccccc1`, the z-score was -1.92.

In turn, `CCCCC[C@H]1OC[C@@]23C=C(Br)[C@@H](CC12)[C@@]1(CO1)C3=O` (stereo not given in full) returned a z-score of 1.66.

Turning to `COC(=O)[C@@]1(Cc2ccc(OC)cc2)[C@H]2c3cc(C(=O)N(C)C)n(Cc4ccc(OC(F)(F)F)cc4)c3C[C@H]2CN1C(=O)c1ccccc1`, the z-score was -1.42.

With `CCC#CCN(Cc1ccccc1Br)[C@H](/C=C/C1CC1)[C@@H](O)Cc1ccccc1`, the z-score is -3.17.

Turning to `CC[C@@H]1O[Si](C(C)C)(C(C)C)c2c1cc(-c1cc(C)c(OC)c(C)c1)nc2-c1ccc(Oc2ccccc2)cc1`, the z-score was 0.0977.

`CCCNC(=O)[C@@]1(C)c2ccccc2C(=O)N(c2ccc(C)cn2)[C@H]1c1ccc(CO)cc1` showed a z-score of 1.01.

Consider `[N-]=[N+]=Nc1ccccc1[C@@H]1OC(c2ccc(OCCCO)cc2)=N[C@]1(Cc1ccccc1)C(=O)N1CCCCC1`, for which the z-score is -2.38.

For `COc1ccc([Si](C)(C)[C@@H]2[C@@H](CCO)O[C@]3(C(=O)N(Cc4ccccc4)c4ccc(N5C(=O)c6cccc7cccc5c67)cc43)[C@H]2C)cc1`, the z-score is -2.76.

Take `COc1cccc(C)c1NC(=O)O[C@H]1[C@H](OC(=O)Nc2ccc3c(c2)OCO3)[C@@H](OC(=O)Nc2ccc3c(c2)OCO3)[C@@H](OC)O[C@@H]1CO`: the z-score is -2.44.

For the compound `Cc1cc(C)c(C(O)C2C=CC3C(=O)N(c4ccccc4)C(=O)C3N2Nc2ccccc2F)c(C)c1` (stereo not given), the z-score is -0.286.

The compound `CCCC1(C(=O)OC)C=C2C(=C(C)C(=O)C2C)CN1` (stereo not given) registered a z-score of 0.43.

Regarding `O=C(NCCN1CCOCC1)[C@@H]1c2ccccc2C(=O)N(Cc2ccccc2Cl)[C@H]1c1ccc(CO)cc1`, the z-score was -0.879.

As for `C=C(/C(=C/C[C@H](OC(C)=O)c1ccc(CO)o1)c1cnc2ccccc2c1)C(C)C`, the z-score was -1.14.

Turning to `CCOC(=O)C[C@H]1[C@H](OC(=O)Cc2ccc3c(c2)OCO3)[C@@H](NC(=O)c2ccc3ccccc3n2)c2cc(OCCCO)ccc2N1C(=O)c1ccc2ccccc2n1`, the z-score was -2.58.

`[N-]=[N+]=Nc1ccccc1C[C@]1(C(=O)NCCN2CCOCC2)COC(c2ccc(OCCCO)cc2)=N1`: the z-score is -1.06.

In the case of `COc1ccc(CCNC(=O)[C@@H]2c3ccccc3C(=O)N(C3CCCCC3)[C@H]2c2ccc(CO)cc2)cc1`, the z-score is -1.76.

Take `COCCOC(=O)N1C(=O)[C@@]2(c3ccccc31)[C@H](C(=O)NC[C@H](O)c1ccccc1)[C@H]1C(=O)O[C@H](c3ccccc3)[C@H](c3ccccc3)N1[C@@H]2c1ccc(O)cc1`: the z-score was -1.02.

Consider `COC(=O)[C@]1(CCS(=O)(=O)c2ccccc2)N=C(c2ccc(OCCCO)cc2)O[C@@H]1c1ccccc1N=[N+]=[N-]`, for which the z-score was -2.36.

The compound `CC(C)C(CO)N1C(=O)[C@@H]2C3C(=O)OCCC/C=C\[C@H]3OC23C=CCN(c2ccc4ccccc4c2)C(=O)[C@@H]13` (stereo not given in full) had a z-score of 0.674.

As to `CN1C2C=C(CCCO)C(C3C(=O)N(C(N)=O)C(=O)C32)C1C1CC1` (stereo not given), the z-score was found to be 1.89.

As to `NCCCCCNC(=O)[C@@H]1C[C@@H]2C(=O)N[C@@H](CCCCN)C(=O)N2[C@@H]1c1ccc(O)cc1`, the z-score is -1.56.

`CCCCCC1=C2CNC(C)(C(=O)OC)C=C2C(C)C1=O` (stereo not given) came in with a z-score of 0.157.

Turning to `COc1ccc(CCNC(=O)[C@@]2(c3ccc([N+](=O)[O-])cc3)CC(=O)N(C3CCCCC3)[C@@H]2c2ccc(CO)cc2)cc1`, the z-score was -0.171.

`COCCOC(=O)N1C(=O)[C@@]2(c3cc(C#CCC(C(=O)OC)C(=O)OC)ccc31)[C@H](c1ccc(OCCO)cc1)N1[C@H](c3ccccc3)[C@H](c3ccccc3)OC(=O)[C@H]1[C@@H]2C(=O)N1CCc2cc(OC)c(OC)cc2C1`: the z-score was -2.

Take `O=C(c1ccccc1)N1C(=O)[C@]2(Cc3ccccc31)N=C(c1ccc(OCCCO)cc1)O[C@@H]2c1ccccc1`: the z-score was -1.87.

Turning to `COc1ccc([Si](C)(C)[C@@H]2[C@@H](CCO)O[C@]3(C(=O)N(Cc4ccccc4)c4ccc(N5CCOC5=O)cc43)[C@H]2C)cc1`, the z-score is -2.79.

For `O=C1C2C=CC(C(O)c3ccco3)N(Nc3ccccc3F)C2C(=O)N1c1ccccc1` (stereo not given), the z-score was found to be 1.09.

On to `CC(C)(C)OC(=O)COc1cccc(C(=O)CCN2CCOCC2)c1`, for which the z-score is -0.367.

On to `CS(=O)(=O)CCOC(=O)C1=CC(CCCO)=CC(c2ccc(CN3CCCC3)cc2)N(Cc2sc3ccccc3c2Cl)C=C1C(=O)OCCS(C)(=O)=O` (stereo not given), for which the z-score was -3.03.

Turning to `COC(=O)[C@@]1(Cc2ccc(F)cc2)[C@H]2c3cc(C(=O)N(C)C)n(CCc4ccc(OC)c(Br)c4)c3C[C@H]2CN1C(=O)c1ccccc1`, the z-score is -1.75.

Turning to `COc1ccc([Si](C)(C)[C@@H]2[C@@H](CC(=O)N3Cc4ccccc4C[C@H]3CO)O[C@]3(C(=O)N(Cc4ccc(N5C(=O)c6cccc7cccc5c67)cc4)c4ccccc43)[C@H]2C)cc1`, the z-score was -0.962.

The values are drawn from PubChem BioAssay.
